# Results from PubChem BioAssay AID1259421 (Broad Institute, 2018).
# Several values for one entry are separate records, joined by “and”; a condition that tells them apart may be missing. Identical values can stand only once. The whole screen tested about 6,400 compounds, of which about 610 (9.5%) were called active. No stated cut-off is given here; in the data, active means activity change below about -70%; inconclusive means no clear call, values can overlap the other calls; inactive means above that. Only a selection was taken, and actives are over-represented in it overall. Some structures have more than one record in an assay (separate samples or runs), and their calls can disagree.
# Assay: T. gondii ME49Luc in HeLa cells, luciferase assay, 72 h, no IFN-y (AID 1259421)
# Conditions: stronger effect = lower value, concentration not given here
row,Compound,"activity change, negative = inhibition"
1,CCCCCCc1ccc(O)cc1O,10.9% (inactive)
2,O=c1[nH]c(=O)n([C@H]2CCCO2)cc1F,-87.1% (active) and -73.6% (active)
3,CC(C)(C)NC(=O)[C@@H]1CC2CCCCC2CN1C[C@@H](O)[C@H](Cc1ccccc1)NC(=O)[C@H](CC(N)=O)NC(=O)c1ccc2ccccc2n1 (stereo not given in full),13.2% (inactive)
4,CCNC(=O)[C@H]1O[C@@H](n2cnc3c(N)nc(NCCc4ccc(CCC(=O)O)cc4)nc32)[C@@H](O)[C@@H]1O,9.76% (inactive)
5,O=c1oc(-c2ccc(C(F)(F)F)cc2)nn1Cc1cc(Cl)ccc1O,24.7% (inactive) and -12.8% (inactive)
6,Nc1nc(-c2ccccc2)c(Br)c(=O)[nH]1,3.15% (inactive)
7,Cc1ccc(C(=O)N(CCCN)[C@@H](c2nc3cc(Cl)ccc3c(=O)n2Cc2ccccc2)C(C)C)cc1,-72.6% (active)
8,Nc1nonc1C(=Nc1ccc(F)c(Cl)c1)NO,17% (inactive)
9,OC(c1ccccc1)(c1ccccc1)C12CC[N+](CCOCc3ccccc3)(CC1)CC2,13.9% (inactive)
10,COc1cc(CCc2cc(NC(=O)c3ccc(N4C[C@@H](C)N[C@@H](C)C4)cc3)n[nH]2)cc(OC)c1,-81.1% (active)
11,CN(C)Cc1cccc(N=C(c2ccccc2)c2c(O)[nH]c3cc(C(=O)N(C)C)ccc23)c1,-81.4% (active)
12,CCCC(=O)O,16.3% (inactive) and 10.7% (inactive)
13,C[C@@H]1CN(Cc2ccc(F)cc2)[C@@H](C)CN1C(=O)c1cc2c(C(=O)C(=O)N(C)C)cn(C)c2cc1Cl,-1.84% (inactive)
14,N#C/C(=C/c1ccc(O)c(O)c1)C(=O)OCCc1cccs1,11.8% (inactive)
15,N#C/C(=C/c1ccc(O)c(O)c1)C(=O)NCc1ccccc1,27.2% (inactive)
16,Oc1c(I)cc(Cl)c2cccnc12,24.2% (inactive)
17,CC(=O)N1CCN(c2ccc(OCC3CO[C@](Cn4ccnc4)(c4ccc(Cl)cc4Cl)O3)cc2)CC1 (stereo not given in full),-58.1% (inactive)
18,O=C(O)CO.[NH2-].[NH2-].[Pt+2],-0.913% (inactive)
19,CCc1cnn2c(NCc3ccc[n+]([O-])c3)cc(N3CCCC[C@H]3CCO)nc12,-74.2% (active)
20,COc1cccc(-c2ccc([C@@H](Oc3cc(-c4ccc(C[C@H](N)C(=O)O)cc4)nc(N)n3)C(F)(F)F)cc2)c1,21.9% (inactive)
21,CC(=O)O[C@]1(C(C)=O)CCC2C3C=C(Cl)C4=CC(=O)[C@@H]5C[C@@H]5[C@]4(C)C3CC[C@@]21C (stereo not given in full),11.3% (inactive)
22,CO/N=C(/C(=O)NC1C(=O)N2C(C(=O)OC(C)OC(C)=O)=C(COC(N)=O)CSC12)c1ccco1 (stereo not given),4.1% (inactive)
23,CC(C)(C)NC(=O)N[C@H](C(=O)N1C[C@H]2[C@@H]([C@H]1C(=O)NC(CC1CCC1)C(=O)C(N)=O)C2(C)C)C(C)(C)C (stereo not given in full),0.503% (inactive)
24,NC(N)=NCCC[C@H](N)C(=O)NCC(=O)N[C@@H](CC(=O)O)C(=O)N[C@@H](CO)C(=O)O,12.1% (inactive)
25,c1ccc(-c2n[nH]c3c2oc2ccccc23)cc1,129% (inactive) and 2.12% (inactive)
26,COc1ccc(C2CC(c3c(O)cc(C)oc3=O)=NCCS2)c(OC)c1 (stereo not given),10.3% (inactive)
27,COc1c(C)c2c(c(O)c1C/C=C(/C)CCC(=O)O)C(=O)OC2,-79.6% (active)

row,Compound,"activity change, negative = inhibition"
1,COc1ccc(CCO[C@@H]2CCCC[C@H]2N2CC[C@@H](O)C2)cc1OC,23% (inactive)
2,CCCCOc1ccc(C(=O)CCN2CCCCC2)cc1,1.11% (inactive)
3,Cc1cc(F)c(Nc2ncnc3cc(OCc4ccccc4)ccc23)cc1O,-65.2% (inactive) and -70.4% (active)
4,CCN1/C(=C/C(C)=O)Sc2ccc(OC)cc21,21% (inactive)
5,OC(CN1CCNCC1)Cn1c2ccc(Br)cc2c2cc(Br)ccc21 (stereo not given),-61.8% (inactive)
6,CCOC(=O)[C@@]1(CCCCCCOc2ccc(Cl)cc2)CO1,17.5% (inactive)
7,O=c1cc(N2CCOCC2)nc2c3ccccc3ccn12,7.41% (inactive)
8,COC(=O)Nc1nc2ccc(C(=O)C3CC3)cc2[nH]1,-35.4% (inactive)
9,CC[C@@H](CO)Nc1nc(NCc2ccccc2)c2ncn(C(C)C)c2n1,-3.07% (inactive)
10,C=C1CCC2[C@](C)(CO)[C@H](O)CC[C@@]2(C)[C@@H]1C/C=C1/C(=O)OC[C@H]1O (stereo not given in full),9.67% (inactive)
11,CC(C)C[C@H](NC(=O)[C@H](CCc1ccccc1)NC(=O)CN1CCOCC1)C(=O)N[C@@H](Cc1ccccc1)C(=O)N[C@@H](CC(C)C)C(=O)[C@@]1(C)CO1,-76.7% (active)
12,C=C(C)[C@@H]1CC[C@]2(CO)CC[C@]3(C)[C@H](CC[C@@H]4[C@@]5(C)CC[C@H](O)C(C)(C)[C@@H]5CC[C@]43C)[C@@H]12,19.1% (inactive)
13,C=CCc1cccc(/C=N/NC(=O)CN2CCN(Cc3ccccc3)CC2)c1O,-76.9% (active) and 6.28% (inactive)
14,CN(C)CC[C@H](CSc1ccccc1)Nc1ccc(S(=O)(=O)NC(=O)c2ccc(N3CCN(Cc4ccccc4-c4ccc(Cl)cc4)CC3)cc2)cc1[N+](=O)[O-],-28.3% (inactive)
15,NS(=O)(=O)c1cccc2c1c([N+](=O)[O-])cc1[nH]c(=O)c(=O)[nH]c12,4.26% (inactive) and 1.99% (inactive) and 17.2% (inactive)
16,CN(C)CCOC(=O)COc1ccc(Cl)cc1,4.1% (inactive) and 6.57% (inactive)
17,C[C@@H]1C(SC2CN(C3=NCCS3)C2)=C(C(=O)OCOC(=O)C(C)(C)C)N2C(=O)[C@H]([C@@H](C)O)[C@H]12,3.05% (inactive)
18,CN(C)C1CCN(C(=O)c2ccc(NC(=O)Nc3ccc(-c4nc(N5CCOCC5)nc(N5CCOCC5)n4)cc3)cc2)CC1,-1.91% (inactive)
19,Nc1nc(NCCNc2ncc(-n3ccnc3)c(-c3ccc(Cl)cc3Cl)n2)ccc1[N+](=O)[O-],38.7% (inactive)
20,CCCCOc1ccc(CC(=O)NO)cc1,-24.4% (inactive) and -36.9% (inactive)
21,Cn1cnc(-c2cc3nccc(Oc4ccc(NC(=S)NC(=O)Cc5ccccc5)cc4F)c3s2)c1,28.8% (inactive)
22,CCc1nc(C)ccc1O,-11.9% (inactive)
23,CCC(=O)OCC(=O)C1(OC(=O)CC)[C@H](C)C[C@H]2C3[C@H](Cl)CC4=CC(=O)C=C[C@]4(C)[C@H]3[C@@H](O)C[C@@]21C (stereo not given in full),11.6% (inactive)
24,C=CC(=O)Nc1ccc2ncnc(Nc3cccc(Br)c3)c2c1,-18.1% (inactive)
25,CC[C@@H]1C(=O)N(C)c2cnc(Nc3ccc(C(=O)NC4CCC(N5CCN(CC6CC6)CC5)CC4)cc3OC)nc2N1C(C)C (stereo not given in full),-84.3% (active)
26,C[C@H](NC(=O)/C(C#N)=C/c1ccc(O)c(O)c1)c1ccccc1,13.8% (inactive) and 32.8% (inactive)
27,NC(C(=O)O)[C@@H]1CC(Cl)=NO1 (stereo not given in full),-82% (active)

row,Compound,"activity change, negative = inhibition"
1,NC(=O)C1CC2(NC(=O)NC2=O)c2cc(F)ccc2O1 (stereo not given),12.6% (inactive)
2,O=c1[nH]c(=O)n([C@H]2CC(O)[C@@H](CO)O2)cc1C(F)(F)F (stereo not given in full),7.06% (inactive)
3,CS(=O)(=O)c1ccc(-c2cc(Br)sc2-c2ccc(F)cc2)cc1,22.9% (inactive) and 24.6% (inactive)
4,CCc1nc(-c2cccc(C)c2)c(-c2ccnc(NC(=O)c3ccccc3)c2)s1,-91.2% (active)
5,OCc1c[nH]c2ccccc12,2.87% (inactive) and 57.8% (inactive)
6,N#CC(C#N)Cc1ccc(O)cc1,0.596% (inactive)
7,C=CCOC(Cn1ccnc1)c1ccc(Cl)cc1Cl (stereo not given),26.1% (inactive) and 17.1% (inactive)
8,Cc1cccc(C)c1NC(=O)CC12CCCN1CCC2,13.3% (inactive)
9,O=S(=O)(O)c1cc(I)c(O)c2ncccc12,9.1% (inactive) and 15.9% (inactive)
10,O=C(O)CCNC(=O)c1ccc(N=Nc2ccc(O)c(C(=O)O)c2)cc1,22.4% (inactive)
11,CO/N=C(\C(=O)N[C@@H]1C(=O)N2C(C(=O)OCOC(=O)C(C)(C)C)=C(C)CS[C@H]12)c1csc(N)n1,21.8% (inactive)
12,CNC(=O)c1ccc(-c2cnc3ncc(Cc4ccc5ncccc5c4)n3n2)cc1F,-3.07% (inactive)
13,O=C(Nc1ccncc1)c1cc([N+](=O)[O-])ccc1Cl,-81.1% (active) and -86.9% (active)
14,CCCCCCCCCCCCCCCC(=O)C1C(=O)OC(CO)C1=O (stereo not given),6.7% (inactive)
15,CNC(=O)c1cc(Oc2ccc(NC(=O)Nc3ccc(Cl)c(C(F)(F)F)c3)c(F)c2)ccn1,-86.3% (active) and -83.6% (active)
16,COC1CCN(C(=O)c2cc(Cc3n[nH]c(=O)c4ccccc34)ccc2F)CC1,11.9% (inactive)
17,CCS(=O)(=O)Nc1ccc2[nH]c(O)c(C(=Nc3ccc(CN4CCCCC4)cc3)c3ccccc3)c2c1,-88% (active)
18,OC(c1ccccc1)C1CCN(CCc2ccccc2)CC1 (stereo not given),5.4% (inactive) and 0.692% (inactive)
19,Cc1ccc(NC(=O)C(C)C)cc1C1CCN(Cc2ccc(Oc3ccc(F)c(F)c3)cc2)CC1,-59.6% (inactive)
20,O=P(O)(O)C(Sc1ccc(Cl)cc1)P(=O)(O)O,5.32% (inactive) and -0.0921% (inactive)
21,Cc1ccccc1C(=O)Nc1ccc(C(=O)N2CCCC(O)c3cc(Cl)ccc32)c(C)c1 (stereo not given),7.82% (inactive)
22,O=C1CCC(c2ccccc2)(C2CCN(Cc3ccc(I)cc3)CC2)C(=O)N1 (stereo not given),11.1% (inactive)
23,NS(=O)(=O)c1ccc(N=Cc2c(O)[nH]c3ccccc23)cc1,13.4% (inactive)
24,COc1cc(OC)c(-c2c(OC)cc(OC)cc2OC)c(OC)c1,-0.897% (inactive)
25,CN1C(=O)C[C@@H](C(=O)N[C@@H](Cc2cnc[nH]2)C(=O)N2CCC[C@H]2C(N)=O)NC1=O,-66.5% (inactive)
26,CC(=O)O[C@@H]1c2c(ccc3ccc(=O)oc23)OC(C)(C)[C@@H]1OC(=O)CC(C)C,-2.35% (inactive)
